# Measured values: PubChem BioAssay AID588405 (Sanford-Burnham Center for Chemical Genomics, 2011)
# The whole screen tested about 360,000 compounds, of which about 6,200 (1.7%) were called active. The entries come from a sample that favours actives as a whole. Unmarked numbers belong to inactive results.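 Rule for the calls: active = inhibition of at least 50% at 20 µM; inactive = the rest.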
# Experiment: Peg3 promoter-driven luciferase inhibitors, primary screen, cell-based, HeLa, luciferase luminescence (AID 588405)
# Details: HeLa PEG-Prom luciferase reporter, overnight, at 20 µM, active compounds read high
row,Structure (SMILES),inhibition
1,Nc1ncnc2c1ncn2[C@@H]1O[C@H](CNC(=O)[C@H](N)Cc2cccnc2)[C@@H](O)[C@H]1O,-0.67%
2,CC1(C(=O)NCC2CCOCC2)Cc2c(-c3cccc(C(N)=O)c3)ccnc2O1 (stereo not given),8.22%
3,CCN(C(=O)CN1C(=O)/C(=C/c2ccc(F)cc2)SC1=S)C1CCS(=O)(=O)C1 (stereo not given),-2.93%
4,Cc1cc(C(=O)COC(=O)CNC(=O)c2ccc(F)cc2)c(C)n1Cc1ccco1,-257%
5,CC1CCCCC1NC(=O)/C(C#N)=C/C=C/c1ccccc1[N+](=O)[O-] (stereo not given),111% (active)
6,COc1cccc(NC(=O)Nc2ccc(F)cc2)c1,-212%
7,NS(=O)(=O)c1ccc(N=Nc2c(O)[nH]c3ccc(Br)cc23)cc1,98.7% (active)
8,CCCCc1ccc(S(=O)(=O)NC(=O)C2(C)CCN2C(=O)c2ccccc2)cc1 (stereo not given),0.57%
9,O=C(NN=Cc1ccc2c(c1)CCC2)c1ccccc1O,-215%
10,Cc1ccc(Sc2ccc(NC(=O)c3ccc(F)cc3)cc2C#N)cc1,-1.6%
11,CCC(=O)Nc1nc(C)c(C(=O)Nc2cccc(Cl)c2)s1,-28.7%
12,CCCCSc1[nH]c(=O)c(C(=O)OCC)cc1C#N,3.02%
13,CCc1ccc(CNC(=O)C2CC(=O)N(CCc3ccc(C)cc3)C2)cc1 (stereo not given),7.77%
14,Cc1ccc(C(=O)N/C(=C\c2ccc(F)cc2)C(=O)NCCN2CCOCC2)cc1,-0.33%
15,CC1(Oc2cccc(F)c2)CCN(Cc2ccccc2OC(F)F)C1 (stereo not given),2.93%
16,CC1(C(=O)NS(=O)(=O)c2ccc(Cl)cc2)CCN1C(=O)CC1CCCC1 (stereo not given),8.85%
17,CCOc1ccc(N2CC(C(=O)N/N=C/c3sccc3C)CC2=O)cc1 (stereo not given),13.4%
18,COc1cccc(CNc2nc(NCc3ccccc3OC)nc3ccsc23)c1,30.7%
19,Cc1nc2c(-c3ccccc3)c(C)[nH]n2c(=O)c1Cl,13.1%
20,O=S1(=O)C[C@@H](N2CCN(CCO)CC2)[C@H](COCc2ccccc2)N1,-0.57%
21,CCCNC(=O)C1(C)CCN(C(=O)c2ccccc2OC(F)(F)F)C1 (stereo not given),-13.6%
22,CCCC(=O)N1CCC1(C)C(=O)NCc1ccc(C(C)C)cc1 (stereo not given),1.21%
23,CC(=O)Nc1ccc(-c2ccnc3c2CC(C(=O)NC(C)C)O3)cc1 (stereo not given),-1.44%

row,Structure (SMILES),inhibition
1,Cc1cccc(NC(=O)c2ccc(S(=O)(=O)N(C)CC3CCCO3)cc2)c1C (stereo not given),4.42%
2,COc1cc([N+](=O)[O-])ccc1NC(=O)COC(=O)CCOc1ccc(C)cc1,51.2% (active)
3,Cc1cccc2cc(CN(Cc3cccs3)C(=S)NCc3ccco3)c(=O)[nH]c12,4.8%
4,O=C(Nc1cccc2ccccc12)c1onc2c1CCCC2,-211%
5,COc1cccc(/C=N/Nc2cc(C)nc(-c3ccccc3O)n2)c1O,79.9% (active)
6,CCOC(=O)c1sc(C)c2c1NC(C)(c1cccc3ccccc13)NC2=O (stereo not given),34.8%
7,Cc1nn(CC(=O)NCCc2ccccc2)c(=O)c2cc3occc3n12,-8.09%
8,Nc1ncnc2c1ncn2[C@@H]1O[C@H](C(=O)NCC(F)(F)F)[C@@H](O)[C@H]1O,4.09%
9,COCCCNC(=S)N(CCN(C)C)Cc1cc2cc3c(cc2[nH]c1=O)OCCO3,2.51%
10,C#CCOc1ccc(/C=C2/C(=O)ON=C2C)cc1OCC,27.9%
11,CC1CCN(c2nc3c(c(=O)[nH]c(=O)n3C)n2CCCc2ccccc2)CC1,-2.12%
12,Cc1nc(Nc2ccccc2F)c2nnn(Cc3ccccc3Cl)c2n1,8.32%
13,CC1CCCN(C(=O)CN2C(=O)c3ccccc3S2(=O)=O)C1 (stereo not given),-95%
14,O=C(Nc1cccc2cccnc12)c1ccc2sc([C@H]3C[C@H](O)[C@@H](CO)O3)nc2c1,-70.4%
15,COc1ccc(Cl)cc1N(CC(=O)N/N=C/c1ccc(OCC(N)=O)cc1)S(C)(=O)=O,-7.79%
16,CCNC(=O)C1(C)CCCN(C(=O)c2c(C)noc2C)C1 (stereo not given),-5.02%
17,CC(C)Oc1ccc(CN2CCC2(C)C(=O)NCc2ccc(C(F)(F)F)cc2)cc1 (stereo not given),14.4%
18,Cc1ccc2nc(-c3ccco3)c(Cc3cccc(Cl)c3)n2c1,-203%
19,COc1cnc(-c2ccccn2)nc1Oc1ccc(C(C)(C)C)cc1,-4.72%
20,COc1ccc(CN2CCCCC2C)cc1OC (stereo not given),11.9%
21,COc1cccc(-c2cc3nc(NCCOc4ccccc4Cl)n(C)c(=O)c3s2)c1,-22%
22,CCOc1cc(N2CCOCC2)c(OCC)cc1NC(=O)COC(=O)[C@H](Cc1c[nH]c2ccccc12)NC(C)=O,22.9%
23,O=C1CCC/C=C/C[C@@H](CC(=O)N(CCO)Cc2ccccc2)C(=O)NC[C@H](c2ccccc2)O1,-18.6%

row,Structure (SMILES),inhibition
1,COc1ccc(CCn2ccc(O)c(Cc3ccc(Cl)cc3Cl)c2=O)cc1OC,6.97%
2,O=C(/C=C/c1ccc(Cl)c([N+](=O)[O-])c1)c1ccc(O)cc1,104% (active)
3,CN(c1ccc2nc3ccccc3c(=O)n2n1)C1CCCCC1,81.5% (active)
4,OC[C@@H]1CN(C2CCCC2)C[C@H](n2cnc3c(NC4CCC4)ncnc32)O1,4.02%
5,CCCN(CCC)CCNC(=O)c1cc2c(C)nc3ccccc3c2o1,18.8%
6,CNC(=O)C1CC(=O)N(Cc2ccc3c(c2)OCO3)C(=Nc2ccc(F)cc2)S1 (stereo not given),-64.3%
7,C[C@H]([C@@H](O)[C@@H](O)[C@@H](C)C(C)(C)C)[C@H]1CC[C@H]2C3CC[C@H]4C[C@H](OS(=O)(=O)O)[C@@H](OS(=O)(=O)O)C[C@]4(C)[C@H]3CC[C@]12C (stereo not given in full),6.06%
8,C=C(C)C(=O)O[C@H]1C/C(C)=C\C(=O)/C=C(\C)[C@H](O)[C@@H]2OC(=O)C(=C)[C@@H]21,94.4% (active)
9,CN(C(=O)CN1CCN(c2cc(-c3ccc(OCc4ccccc4)cc3)ncn2)CC1)c1ccccc1,-2.84%
10,CN[C@H](C(=O)NC[C@H]1O[C@@H](n2cnc3c(N)ncnc32)[C@H](O)[C@@H]1O)[C@@H](C)OCc1ccccc1,-6.23%
11,COc1ccc(CC(N)c2csc(NC(=O)NC(c3ccccc3)c3ccccc3)n2)cc1 (stereo not given),96.6% (active)
12,OCCC1CN(Cc2cccc(OC3CCCC3)c2)CCN1Cc1ccsc1 (stereo not given),18.8%
13,COc1cccc(CN(C)CC(O)COC(c2ccccc2)c2ccccc2C)c1 (stereo not given),4.99%
14,CCCc1cc(=O)n2[nH]c(C)c(-c3ccc(Cl)cc3)c2n1,61.5% (active)
15,O=C(NCc1ccncc1)C1CCN(C(=O)c2cccc(Cl)c2)CC1,0.12%
16,O=[N+]([O-])c1ccc(C=Nc2ccc(Cl)cc2Cl)s1,47.5%
17,CCOC(=O)c1[nH]c2ccccc2c1N=C(C)N(CC)CC,12.3%
18,c1ccc2c(c1)CSc1sccc1C2=C1CCNCC1,33.5%
19,CCN(CC)CCNC(=O)c1sc2ncn(CC(=O)Nc3ccc(C)c(Cl)c3)c(=O)c2c1C,87.1% (active)
20,CCCOc1ccc(F)cc1-c1cc(C(=O)Nc2ccc(F)cc2)[nH]n1,-8.32%
21,CCOc1ccc(N(CC(=O)NCC2CCCO2)S(=O)(=O)c2ccc(C)cc2)cc1 (stereo not given),14.4%
22,COc1cccc(NC(=O)C2(C)CCN2Cc2ccccc2Cl)c1 (stereo not given),12.9%
23,COc1ccc(/C(C)=N/N2CCOCC2)c(O)c1,-9.18%

row,Structure (SMILES),inhibition
1,CC1(C(=O)Nc2cccc3c2CCCC3)CCN1C(=O)CCc1ccc(Cl)cc1Cl (stereo not given),36.2%
2,COc1ccc(C2=Nc3ccccc3NC(=O)C2N(C(=O)c2cc3ccccc3[nH]2)c2ccccc2)cc1 (stereo not given),-169%
3,C[C@@H]1CN([C@@H](C)CO)C(=O)CCCn2cc(nn2)CO[C@H]1CN(C)S(=O)(=O)c1ccc(-n2cccn2)cc1,-0.13%
4,CCOC(=O)CNC(=O)/C(=C\c1ccc(F)cc1)NC(=O)c1ccccc1,10.4%
5,O=c1c([N+](=O)[O-])cccn1Cc1ccc(F)cc1Cl,56.1% (active)
6,CCS(=O)(=O)N1CCC(N2CCN(c3ccccc3)CC2)CC1,52% (active)
7,COc1ccccc1N(CCOc1ccccc1)S(=O)(=O)c1ccccc1,18.4%
8,COc1ccc(C(N)c2csc(NC(=O)Nc3cccc(C(F)(F)F)c3)n2)cc1 (stereo not given),96.6% (active)
9,O=C(/C=C/c1ccc(OCc2c(F)cccc2Cl)cc1)N1CCOCC1,-42.8%
10,CC(C)(C)CC(=O)Nc1nc(C(N)Cc2ccc(C(F)(F)F)cc2)cs1 (stereo not given),102% (active)
11,Cc1nnc(N/N=C/c2ccccn2)[nH]c1=O,62% (active)
12,O=C(N=C1SC2CS(=O)(=O)CC2N1c1cc(Cl)ccc1Cl)C1CC1 (stereo not given),3.34%
13,COC(c1ccccc1)(c1ccccc1)C(Oc1nc(C)cc(C)n1)C(=O)O (stereo not given),19%
14,CC(NCC(=O)Nc1ccccc1C(=O)NC1CC1)c1ccccc1Cl (stereo not given),6.43%
15,CCCOc1ccc(C(=O)C(CCC(CNCC)C(=O)c2ccc(OCCC)cc2)CNCC)cc1 (stereo not given),116% (active)
16,O=C1CCN(Cc2ccccc2)CCN1[C@H](CSc1ccccc1)c1ccccc1,-23.1%
17,Cc1oc2cc(Br)c(O)c(Br)c2c1C(=O)c1ccccc1,-69.5%
18,CN(C)C(CNC(=O)c1ccc(OCc2cn3ccccc3n2)cc1)c1ccco1 (stereo not given),-55.3%
19,CCC(C)C(CO)NC(=O)/C=C/[C@H]1O[C@@H](n2cnc3c(NC(=O)c4ccccc4)ncnc32)[C@H](O)[C@@H]1O (stereo not given in full),10.6%
20,CCc1nc2ccc(C(=O)N3CCN(S(=O)(=O)CC)CC3)cn2c1N(C=O)CCC(C)C,-6.03%
21,O=C(Cc1ccc([N+](=O)[O-])cc1)Nc1ccc(C(=O)N2CCOCC2)cc1,-2.85%
